Shown are actives, neighbours in structure and some others; about 2.3% of the full set was active somewhere.
UHRF1 binding – blocks human UHRF1 binding to methylated DNA; Q96T88; UHRF1 binding to methylated oligo, TR-FRET; inhibition, % at 4.4 µM; AID 687016; hit rate 0.75% among 370,000; in the data active = inhibition above about 21%;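 note: UHRF1 SRA domain binding a hemimethylated CpG hairpin DNA probe; 0% = median of test compound wells and 100% = reference inhibitor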
LEDGF integ inh – blocks HIV-1 LEDGF/p75-dependent DNA integration; AID 743269; TR-FRET IN-LEDGF/p75 DNA integration, Eu/Cy5; hit rate 0.64% among 370,000; inhibition, % at 3.7 µM;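 active = inhibition above the screen-wide mean plus 3 SD, cut at about 13% in these data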;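 note: signal is the Cy5 over europium emission ratio at 671 and 618 nm; 0% = plate median of compound wells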
PLC-beta3 inh – blocks human PLC-beta3 enzyme activity. Q01970. AID 720704. Purified PLC-beta3, fluorogenic substrate, fluorescence. hit rate 0.18% among 370,000. inhibition, % at 12.2 µM; in the data active = inhibition above about 11%;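 note: 0% = median of compound wells on plate and 100% = full blocker control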
MBD2 DNA inh – MBD2-methylated oligo binding inhibition | Q9UBB5 | TR-FRET, MBD2 binding to methylated oligonucleotide | inhibition, % at 4.4 µM | hit rate 0.31% among 370,000; in the data active = inhibition above about 13%
PLCg1 inh – inhibitors of human phospholipase C gamma1. purified PLC-gamma1, fluorogenic substrate, fluorescence. inhibition, % at 12.2 µM. AID 720700. P19174. hit rate 0.84% among 370,000; in the data active = inhibition above about 9.5%
Active calls of the source: *; i = inactive.

SMILES	UHRF1 binding	LEDGF integ inh	PLC-beta3 inh	MBD2 DNA inh	PLCg1 inh
COc1ccc(OC)c(NC(=O)CSc2nnc(CNC(=O)c3ccco3)o2)c1	8	-2	4	-3	2
COc1ccc(Cn2c(SCC(=O)NCc3ccco3)nc3ccsc3c2=O)cc1	5	21*	2	-4	0
CCO/C=C/C(=O)N(C)CCC#N	100*	-2	-50	-2	-43
CC1CCCC(C)N1C(=O)c1cc2ncc(CCCl)cn2n1 (configuration not stated)	51*	-4	-3	-3	5
Cc1ccc(C(=O)NNC(=O)C(C)Sc2nc(N)cc(N)n2)cc1 (configuration not stated)	21*	0	-5	8	2
C[C@H](CO)N1C[C@H](C)[C@@H](CN(C)C(=O)Nc2ccccc2)Oc2ncc(C#CC3CCCCC3)cc2C1=O	22*	1	-1	5	0
O=c1c2ccc(F)cc2nc2sc(Nc3ccc4c(c3)CCC4)nn12	-1	-3	-3	5	-1
Cc1ccc(S(=O)(=O)N2CCC(C(=O)Nc3nnc(-c4ccc(F)cc4)s3)CC2)cc1	25*	3	2	11	1
CCCCN1CCN(C(=O)C2CCCN(C(=O)c3ccc4c(c3)NC(=O)CS4)C2)CC1 (configuration not stated)	1	4	2	2	0
Oc1ccc(/C=N/Nc2cc(N3CCCC3)nc(N3CCCC3)n2)cc1O	4	33*	-29	2	-19
COc1ccc(S[C@]2(C(=O)N3CCOCC3)CC(=O)N(C(=O)c3ccccc3)[C@@H]2c2ccc(OC)cc2)cc1	4	-2	0	-3	0
O=C(c1cc(-c2ccncc2)nc2ccccc12)N1CCOCC1	4	-5	-12	-2	-6
Cc1ccc2c(c1)NC(=O)C(CC(=O)NCCCN1CCCCC1)O2 (configuration not stated)	-2	-2	-1	0	-1
CC1=CC2(C(Cc3ccccc3)N(CC3CC3)C(=NC(=O)c3ccccc3)N2C(=O)OCc2ccccc2)n2c(=O)n(-c3ccccc3)c(=O)n2C1 (configuration not stated)	2	-1	1	-3	2
O=C(CSc1nc(-c2ccccc2)c(-c2ccccc2)o1)N1CCOCC1	92*	-2	-2	0	-1
CSc1ccccc1NC(=O)Cc1ccccc1	23*	4	-7	12	1
CCOc1ccc(CCN2C(=O)C(=O)N([C@@H](CC(C)C)CN3CCC[C@H]3CN3C(=O)C(=O)NC[C@@H]3Cc3ccc(O)cc3)C[C@@H]2Cc2ccccc2)cc1	1	2	7	-8	6
Cc1cccc(N(C(=O)c2snc(C(N)=O)c2N)C(C(=O)NC2CCCC2)c2ccc(C)o2)c1 (configuration not stated)	70*	-2	-92	2	-59
CCN(CC(=O)Nc1ccc(NC(C)=O)cc1)C(=O)C1CC(=O)N(CCc2ccc(OC)c(OC)c2)C1 (configuration not stated)	0	-3	-6	-1	2
Cn1nc(-c2ccccc2)cc1NC(=O)Nc1ccccc1F	68*	3	-3	-2	0
Cc1cccc(C)c1OC1(c2ccccc2)OC(=O)c2ccccc21 (configuration not stated)	-4	0	-3	2	3
CC(C)c1ccc(C(=O)Nc2cc(Cl)ccc2C(=O)O)cc1	2	4	-5	0	0
COc1cc(C2C(C#N)=C(N)OC3=C2C(=O)CC(C)(C)C3)cc2c1OCO2 (configuration not stated)	30*	10	-13	1	-5
CC(C)CNc1cccc2c1S(=O)(=O)N(Cc1cn(Cc3cccc(C(F)(F)F)c3)nn1)Cc1ccccc1O2	11	1	-18	5	-31
C[C@@H](Oc1ccccc1)c1nnn(Cc2ccccc2)c1-c1c([C@@H](C)Oc2ccccc2)nnn1Cc1ccccc1	6	6	3	2	16*
SMILES	UHRF1 binding	LEDGF integ inh	PLC-beta3 inh	MBD2 DNA inh	PLCg1 inh
C[C@@H]1CN([C@@H](C)CO)C(=O)c2cc(NC(=O)c3ccccc3)ccc2O[C@@H](C)CCCCO[C@@H]1CN(C)S(=O)(=O)c1ccc(F)cc1	21*	4	1	9	6
COc1ccc(-n2c(Cn3c(=O)sc4ccccc43)nnc2SCC(=O)N2CCCCC2)cc1	1	1	2	4	2
COc1ccc2c(c1)c(=O)oc1cc(OCC(=O)N3CCc4ccccc4C3)ccc12	39*	9	-26	21*	-26
COc1ccc(CCNC(=O)c2ccc(Cl)nc2)cc1	1	2	-4	4	2
COc1ccc(-c2nc3c4ccccc4ccn3c2Cc2ccsc2)cc1OC	21*	-1	-53	12	-42
Cc1ccc(NN2C(=O)C=C(c3ccccc3)C2=O)cc1	21*	3	-1	2	1
Cc1cc(C(=O)COC(=O)c2ccc3c(c2)OCO3)c(C)n1Cc1cccs1	5	5	4	-2	10*
Cc1ccc(-c2cc(C(=O)NN=Cc3cccc(OCc4ccccc4)c3)[nH]n2)cc1C	-1	1	-1	-3	1
O=S(=O)(c1ccccc1)N1CCN(Cc2cccc(Br)c2)CC1	-1	5	-5	-3	2
COC(=O)[C@]12C[C@H](CC(=O)N3CCCCC3)C(=O)N(Cc3ccco3)C1=C[C@H](COCc1ccccc1)O[C@@H]2C	1	3	3	-6	3
COc1ccc(CNc2nc3ccccc3s2)cc1OC	1	-3	-9	0	1
O=C(O)c1ccccc1NS(=O)(=O)c1cccc2cccnc12	5	-1	11*	-5	8
COc1ccc(-c2nc3c(C)cc(Br)cn3c2CC(C)(C)C)cc1OC	21	6	-14	8	-8
COC(=O)c1sc(S(=O)(=O)N2CCC(C)CC2)c(C(=O)OC)c1C	24*	-4	0	-3	-3
CC[C@@H](CCCCCC#N)CCC(=O)N(c1ccccc1)c1ccccc1	-1	-1	2	2	3
CC(C)COC(=O)c1ccccc1OC(=O)c1ccncc1	25*	5	8	10	2
Cc1cccc(C)c1NC(=O)COc1ccc2c(C)c(Cc3ccccc3)c(=O)oc2c1C	64*	-2	-2	2	-2
O=C(COC(=O)COc1ccccc1[N+](=O)[O-])Nc1ccc2c(c1)OCO2	1	5	2	0	-1
Fc1ccccc1CNc1ccc(Cl)c(Cl)c1	25*	-3	0	1	-1
CC1(C)OC(=O)C2=C(CC(CCc3ccccc3)OC2CCc2ccccc2)O1 (configuration not stated)	21*	4	-4	-1	0
CCN(CC(=O)NCc1cccs1)C(=O)c1ccc(Cl)c(Cl)c1	35*	-4	-6	-2	-2

Screening data as filed in PubChem BioAssay.
